# Screens as filed in PubChem BioAssay.
# Shown are actives, neighbours in structure and some others; about 2.6% of the full set was active somewhere.
# LT uptake inh: qHTS Assay for Anthrax Lethal Toxin Internalization | Cells, anthrax lethal toxin internalization, FRET ratio (460/530) | Potency, µM (series often up to 40 µM), for inactives: top-dose activity change, negative = inhibition, actives largely listed as inhibitors | 70,000 tested, 0.67% active | AID 912, 2007; further: on the % scale 0 is the no-effect control and ±100 the full control effect; nearly all actives have a fitted effect of over 50% in size
# AmpC det inh: Promiscuous and Specific Inhibitors of AmpC Beta-Lactamase (assay with detergent) | P00811 | purified AmpC, nitrocefin hydrolysis with detergent | Potency, µM (series often up to 28.7 µM), without a hit: at the highest dose activity change, negative = inhibition | 71,000 tested, 0.09% active; active means well fitted curve in the direction sought with a large enough effect; inconclusive means small, poorly fitted or top-dose-only effect; further: on the % scale 0 is the no-effect control and ±100 the full control effect
# Target sequence (P00811 whole entry, looked up): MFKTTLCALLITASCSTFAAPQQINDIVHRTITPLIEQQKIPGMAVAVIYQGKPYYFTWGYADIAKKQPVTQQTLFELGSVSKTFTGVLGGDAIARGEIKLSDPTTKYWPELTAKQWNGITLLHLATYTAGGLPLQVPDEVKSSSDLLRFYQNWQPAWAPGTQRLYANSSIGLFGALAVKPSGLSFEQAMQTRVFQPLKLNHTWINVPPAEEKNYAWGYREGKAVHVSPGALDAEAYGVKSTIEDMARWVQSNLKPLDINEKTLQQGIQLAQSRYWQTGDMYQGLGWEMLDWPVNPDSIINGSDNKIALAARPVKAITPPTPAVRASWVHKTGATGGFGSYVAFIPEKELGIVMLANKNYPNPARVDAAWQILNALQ
#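 E. coli AmpC (5.3 nM) in 20 mM phosphate pH 7.0 with 0.01% Triton X-100, preincubated 15 min RT with compound; nitrocefin (2 uL of 800 uM stock) hydrolysis followed by 480 nm absorbance every 20 s over 4 min.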
# AmpC inh no det: Promiscuous and Specific Inhibitors of AmpC Beta-Lactamase (assay without detergent); P00811; AID 585, 2007; 71,000 tested, 1.8% active; Potency, µM (titrated, usually from 28.7 µM), inactives show at the highest dose activity change, negative = inhibition; AmpC nitrocefin hydrolysis, absorbance 480 nm, no detergent; further: % of control where 0% means no effect
#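 AmpC in 20 mM phosphate buffer pH 7.0 was preincubated 15 min at room temperature with compounds. Nitrocefin (800 uM stock) was then added and hydrolysis followed at 480 nm every 20 s for 4 min.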
# SmPrx2 inh: Schistosoma Mansoni Peroxiredoxins (Prx2) | 65,000 tested, 0.07% active | S. mansoni Prx2 activity coupled to TGR/GSH (TGR is thioredoxin glutathione reductase), NADPH fluorescence loss, qHTS | Potency, µM | Schistosoma mansoni peroxiredoxin 2 (Prx2)
#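 Enzyme mix: 100 uM NADPH, 25 nM TGR, 700 uM GSH, 50 nM Prx2 in 100 mM phosphate pH 7.4, 10 mM EDTA, 0.01% Tween-20. 15 min RT with compound; NADPH/GSH added, H2O2 starts reaction; NADPH fluorescence read 8 min.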
# * = called active by the depositor; ? = inconclusive; . = no result shown; + = active, no number; [ ] = dose if it differs, or a comment. Unless noted, the call rests on the fitted dose curve. Potency means the concentration at half of the fitted maximal effect.
SMILES,LT uptake inh,AmpC det inh,AmpC inh no det,SmPrx2 inh
Cc1ccnc(N2C(=O)c3ccccc3C2Nc2cccc(C)c2C)c1 (stereo not drawn),-5.2%,10.1%,13.1%,>57
ClC1=C(Cl)C2(Cl)C3C(Cl)C=CC3C1(Cl)C2(Cl)Cl (stereo not drawn),15.8µM*,8.3%,-24.2%,.
CCn1c(=O)c2cc(C(=O)NCc3cccs3)sc2c2ccccc21,-15.3%,14.7%,3.98µM*[single pt active],>57
Nc1ncnc2c1ncn2[C@@H]1O[C@@H](COP(=O)(O)CP(=O)(O)OP(=O)(O)O)[C@H](O)[C@@H]1O,4.7%,0.3%,-0.3%,>57
CCc1cccc(NC2c3ccccc3C(=O)N2c2cccnc2)c1 (stereo not drawn),-3.3%,9.3%,3.98µM*[single pt active],>57
Oc1cccc2ccc(SSc3ccc4cccc(O)c4n3)nc12,-3.9%[8 µM],-4.5%[5.75 µM],-29.9%[5.75 µM],>57
COc1ccc(CNc2ncnc3ccc(-c4ccccc4CN(C)C)cc23)c(OC)c1,?,7.9%,96.4%,>57
O=c1cc(-c2ccccc2Cl)c2c([nH]1)CCC2,3.6%,12.5%,3.98µM*[single pt active],>57
Cc1ccc(C2CC(c3cccc(Cl)c3)n3nc(N)nc3N2)cc1 (stereo not drawn),-10.2%,9.0%,71.4%,>57
CCCCNC(=O)[C@@H]1Cc2ccccc2N1C(=O)[C@H](N)CC,?,-2.2%,7.2%,>57
O=Cc1ccc(C(=O)O)cc1,-6.4%,6.5%,3.2%,.
Cn1cccc1C(=O)Nc1nc(-c2ccccn2)cs1,-18.0%,-2.2%,-10.8%,>57
Cc1noc(C)c1C(=O)N1CCC[C@@]2(CCN(Cc3nccs3)C2)C1,?,1.2%,11.7%,>57
COc1ccc(S(=O)(=O)Cc2ccc(C(=O)NCc3cccs3)o2)cc1,-10.7%,8.3%,3.98µM*[single pt active],>57
COc1ccc(C2CC(=O)c3cnc(NC(=O)c4ccccc4)nc3C2)cc1OC (stereo not drawn),-24.8%,9.5%,3.98µM*[single pt active],>57
CCOC(=O)C1C(=O)Oc2ccc3ccccc3c2C1C1CCOC1=O (stereo not drawn),-10.5%,14.0%,3.98µM*[single pt active],>57
Cc1cccc(N2CSC3=C(C#N)C(c4ccc(C)o4)CC(=O)N3C2)c1 (stereo not drawn),.,-10.7%,15.8µM*,>57
O=C(c1ccco1)N1CCCC(c2nc(-c3ccc(S(=O)(=O)NCc4ccccc4)cc3)no2)C1 (stereo not drawn),12.6µM*,-3.9%,0.8%,>57
COc1cccc(-c2ccc3ncnc(NCc4cccs4)c3c2)c1,12.6µM*,10µM*,6.31µM*,>57
COc1ccc(C)cc1NC(=O)c1nnn(Cc2cc(C)ccc2C)c1N,-7.9%,10.9%,3.98µM*[single pt active],.
CCOc1ccccc1N1CSC2=C(C#N)C(c3c(OC)ccc4ccccc34)CC(=O)N2C1 (stereo not drawn),?,11.8%,2.51µM*[single pt active],>57
Nc1nc2ccc(Oc3ccccc3)cc2s1,-21.6%,-2.0%,-13.3%,>57
CC(C)=NO[C@@H](C)c1cc(-c2c(C)cc(C)cc2C)no1,15.3%[8 µM],.,.,.
CCOC(=O)c1c(NC(=O)c2cc(C3CC3)on2)sc(C(C)=O)c1C,0.5%,5.4%,-19.6%,>57
CCNCCCNCCCCNCCCNCC,-4.0%,-1.9%,12.6%,>57
SMILES,LT uptake inh,AmpC det inh,AmpC inh no det,SmPrx2 inh
COc1ccc(N2CSC3=C(C#N)C(c4cc(OC)c(OC)cc4OC)CC(=O)N3C2)c(OC)c1 (stereo not drawn),-12.8%,12.0%,96.2%,>57
O=c1cc(-c2ccc(O)c(O)c2)oc2cc(O[C@@H]3O[C@@H](CO)[C@@H](O)[C@@H](O)[C@H]3O)cc(O)c12,?,-1.4%,-10.5%,>25.6
[Cd+2].[Cl-].[Cl-],?,10.3%,-8.4%,.
CCn1c(=O)c2cc(C(=O)NCCN3CCOCC3)sc2c2ccccc21,-9.4%,12.2%,3.98µM*[single pt active],>57
CC(NC(=O)CCNS(=O)(=O)c1ccc2c(c1)c(=O)n(C)c(=O)n2C)c1ccccc1 (stereo not drawn),-22.1%,3.8%,8.6%,>57
CC(C)Cc1cc(C(=O)Nc2ccc3c(c2)OCO3)no1,?,12.6%,3.98µM*[single pt active],>57
CC(=O)Oc1ccc(/C=C\C(=O)C[C@@H]2O[C@@H](Oc3cc(OC(C)=O)c4c(c3)O[C@@H](c3ccc(OC(C)=O)cc3)CC4=O)[C@H](OC(C)=O)[C@H](OC(C)=O)[C@@H]2OC(C)=O)cc1,?,0.6%,51.3%,>57
CN(CC(=O)Nc1ccc(C#N)cc1)Cc1ccc(Cl)cc1,-12.6%,-1.7%,3.6%,>57
COc1cccc(Cn2c(=O)c(-c3cc(F)cc(F)c3)nc3cnc(N(C)C)nc32)c1,?,0.1%,1.1%,>57
C[C@@](N)(Cc1ccc(O)c(O)c1)C(=O)O,-9.1%[3.58 µM],3.0%[12.8 µM],-9.3%[12.8 µM],>57
COc1ccc(-n2cnc3c(sc4nccc(N(C)C)c43)c2=O)cc1,.,-6.5%,-3.1%,>57
Cc1ccc(-c2nnc(N3CCN(c4ccccn4)CC3)c3ccccc23)cc1,11.2%,3.5%,3.4%,>57
Cc1ccccc1C1CC(c2ccccc2)Nc2ncnn21 (stereo not drawn),-22.6%,10.3%,3.98µM*[single pt active],>57
C=CCSC1=N/C(=C\c2ccc3c(c2)OCO3)C(=O)S1,22.4%,3.2%,3.98µM*,>57
O=C(O)c1cccc(Cl)c1Cl,-3.8%,6.8%,-15.9%,.
Cc1ccccc1N1C(=O)c2ccccc2C1Nc1cccnc1 (stereo not drawn),-2.9%,12.6%,3.98µM*[single pt active],>57
CO[C@@H]1CC=C2CCN3CCC4=C(CC(=O)OC4)[C@]23C1,2.8%,-0.7%,-7.9%,>57
COC(=O)[C@H](N)CCCN=C(N)N[N+](=O)[O-],4.1%,-3.3%,-13.9%,>57
CC(C)N(Cc1nc(-c2ccccc2)no1)C(=O)Cc1ccccc1,-21.4%,11.3%,3.98µM*[single pt active],>57
OC[C@@H]1O[C@@H](n2cnc3c(NCCc4ccccc4)ncnc32)[C@@H](O)[C@H]1O,?,-0.9%,1.5%,>57
N=C(N)SCCc1ccc(OCc2ccc([N+](=O)[O-])cc2)cc1,-19.4%,-6.9%,15.8µM*,>57
O=C(Nc1ccc2c(c1)OCO2)c1cc2ncc(Br)cn2n1,3.3%,25.0%,15.8µM*[single pt active],>57
Cc1cc(=O)oc2c1ccc1oc(/C(=N/O)c3ccccc3)c(C)c12,10µM*,0.9%,-11.2%,.
Clc1cccc(N2CCN(Cc3nc(-c4ccccc4)no3)CC2)c1,?,13.0%,3.98µM*[single pt active],>57
COc1cc2c(cc1OC)-c1nnc(-c3cccs3)n1C(C)(C)C2,-7.0%,9.5%,3.98µM*[single pt active],>57
N#Cc1ccccc1Cn1c(=O)n(Cc2ccc(C(=O)NCc3ccco3)cc2)c(=O)c2sccc21,11.8%,9.1%,3.98µM*[single pt active],.
O=C(NC1CCCC1)c1ccc(CS(=O)(=O)c2ccc(Br)cc2)o1,-26.1%,8.1%,3.98µM*[single pt active],>57
COc1cccc(C2CC(c3ccc(C)cc3)n3nc(N)nc3N2)c1 (stereo not drawn),5.9%,11.6%,3.98µM*[single pt active],>57
